Sampled rows, rich in hits. Any-hit rate of the full collection: about 7.4%.
NIH3T3 tox = kills NIH 3T3 cells | NIH 3T3 viability, CellTiter-Glo ATP luminescence, 48-72 h | Potency, µM (top dose mostly 96.7 µM), without a hit: at the top dose activity change, negative = cytotoxicity, hits mostly inhibitors | 4.3% of 94,000 active; further: on the % scale 0 is the no-effect control and ±100 the full control effect; nearly all actives have a fitted effect of over 55% in size
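Cytotoxicity was measured by CellTiter-Glo ATP luminescence after 48 or 72 h compound exposure at 37 °C. Mouse NIH 3T3 fibroblasts were seeded at 400 cells/well and dosed by 23 nL pin transfer.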
FLuc inh-1 = inhibitors of firefly (Photinus pyralis) luciferase. P08659. purified P. pyralis luciferase, luminescence, biochemical. Potency, µM (titrated, usually from 115 µM), actives largely listed as inhibitors. 2.5% of 76,000 active. AID 1347043; further: on the % scale 0 is the no-effect control and ±100 the full control effect; nearly all actives have a fitted effect of over 65% in size
Target sequence (P08659 whole entry, looked up): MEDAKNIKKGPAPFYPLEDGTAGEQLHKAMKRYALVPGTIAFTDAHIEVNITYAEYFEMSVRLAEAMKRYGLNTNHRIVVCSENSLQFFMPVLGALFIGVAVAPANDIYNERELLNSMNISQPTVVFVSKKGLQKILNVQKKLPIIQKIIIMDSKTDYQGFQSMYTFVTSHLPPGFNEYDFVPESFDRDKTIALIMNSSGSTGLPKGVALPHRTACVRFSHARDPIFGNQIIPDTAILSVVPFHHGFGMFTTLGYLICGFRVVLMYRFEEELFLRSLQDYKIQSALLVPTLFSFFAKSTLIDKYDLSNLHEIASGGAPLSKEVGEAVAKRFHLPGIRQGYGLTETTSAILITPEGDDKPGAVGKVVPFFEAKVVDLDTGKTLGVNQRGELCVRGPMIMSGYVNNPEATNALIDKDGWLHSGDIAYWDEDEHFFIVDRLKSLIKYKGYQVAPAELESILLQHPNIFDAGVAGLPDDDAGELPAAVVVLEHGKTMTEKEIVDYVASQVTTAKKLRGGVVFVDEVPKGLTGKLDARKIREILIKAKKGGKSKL
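FLuc 10nM, D-luciferin 10uM, ATP 10uM, Mg acetate 10mM, Tris acetate pH 7.5, Tween/BSA; cpd qHTS; enzyme added last; CCD luminescence.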
NPR1 antag = blocks ANP-stimulated signaling of human Npr1 receptor; Potency, µM (titrated, usually from 46.3 µM), without a hit: top-dose activity change, negative = inhibition, actives largely listed as inhibitors; 1.6% of 76,000 active; AID 1347048; HEK293 hNpr1 GloSensor cGMP, ANP-stimulated luminescence; calls by dose curve; further: on the % scale 0 is the no-effect control and ±100 the full control effect; nearly all actives have a fitted effect of over 60% in size
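HEK293 cells stably expressing human Npr1 and cGMP GloSensor pGS-40F, loaded 2 h with 2% GloSensor reagent, given compound 30 min at room temperature. Luminescence read before and 20 min after 0.1 nM hNppA.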
SNCA viab count = reduces viability of HEK-293 SNCA reporter cells; HEK-293-SNCA-luc viability, GF-AFC fluorescence, 24 h; Potency, µM (titrated, usually from 57.1 µM), inactives show at the top dose activity change, negative = cytotoxicity, most hits filed as cytotoxic; 0.12% of 150,000 active; AID 1671193;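 further: 0% = DMSO-treated cells and -100% = medium-only wells without cells; nearly all actives have a fitted effect of over 30% in size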
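HEK-293-SNCA-luc cells (1500/well) plated 24 h, then exposed 24 h to a dilution series; GF-AFC added 30 min at 37C, fluorescence 405/540 nm; normalised to medium-only and DMSO wells, Hill fit.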
SNCA expr inh = inhibitors of alpha-synuclein (SNCA) gene expression; HEK-293 SNCA-luciferase knock-in, luminescence, 24 h; 0.17% of 140,000 active; Potency, µM (series often up to 57.2 µM), inactives show top-dose activity change, negative = inhibition, usual class: inhibitors; AID 1671194;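 further: plate controls were DMSO cells for no effect and cell-free wells for full effect; nearly all actives have a fitted effect of over 45% in size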
HEK cytotox = HEK 293 cell cytotoxicity | HEK 293 viability, ATP luminescence (CellTiter-Glo), 48-72 h | Potency, µM (highest dose often 115 µM), for the others: top-dose activity change, negative = cytotoxicity, hits mostly inhibitors | 6.6% of 94,000 active; further: on the % scale 0 is the no-effect control and ±100 the full control effect; nearly all actives have a fitted effect of over 60% in size
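Cytotoxicity was scored by loss of ATP-coupled luminescence (CellTiter-Glo) in HEK 293 cells. Compound treatment ran 48 or 72 hr at 37 degree Celsius, 5% CO2, 95% humidity.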
FLuc SDR no ATP = binders stabilizing firefly luciferase, without ATP | shares compounds with FLuc inh-1 | Purified FLuc-C-HiBiT, Nano-Glo HiBiT luminescence, no ATP | Potency, µM (highest dose often 32.7 µM), without a hit: top-dose activation (signal gain), usual class: activators | 7.8% of 1,300 active; further: nearly all actives have a fitted effect of over 55% in size
FLuc SDR ATP = stabilizes firefly luciferase with ATP present; shares compounds with FLuc inh-1; purified FLuc-C-HiBiT + ATP, HiBiT complementation luminescence; Potency, µM (doses to about 32.7 µM), for inactives: at the highest dose activation (gain of signal), usual class: activators; 8.7% of 1,300 active; AID 1963319;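 further: signal reports ligand binding via conformational change of the enzyme rather than luciferase catalysis; % of control where 0% means no effect; nearly all actives have a fitted effect of over 55% in size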
FLuc inh-2 = blocks firefly luciferase enzymatic activity. shares compounds with FLuc inh-1. purified FLuc-C-HiBiT enzyme, luciferin luminescence. Potency, µM (titrated, usually from 32.7 µM), for inactives: top-dose activity change, negative = inhibition, hits mostly inhibitors. 42% of 1,300 active. AID 1963320; further: on the % scale 0 is the no-effect control and ±100 the full control effect; nearly all actives have a fitted effect of over 70% in size
* hit, by the source's call; i = inactive; u = inconclusive; x = no result given; [ ] = another dose, or the depositor's remark. Unless noted, the call rests on the fitted dose curve; in most records, active means well fitted curve in the direction sought with a large enough effect; inconclusive means small, poorly fitted or top-dose-only effect, or another doubt; inactive means no such curve, though single readings can be large; an effect the other way counts as inactive or inconclusive. Potency means the concentration at half of the fitted maximal effect.

SMILES	NIH3T3 tox	FLuc inh-1	NPR1 antag	SNCA viab count	SNCA expr inh	HEK cytotox	FLuc SDR no ATP	FLuc SDR ATP	FLuc inh-2
CC(=O)NC1(C)CN(Cc2ccc(-c3ccccc3OCc3ccccc3)s2)C1	28µM*	7.1µM*	u	-17%[87.6 µM]	130%[87.6 µM]	40µM*	13%[49.3 µM]	10%[49.3 µM]	u
COc1ccc(-c2nc3ccc(NS(C)(=O)=O)cc3o2)cc1	x	x	x	6%	53%	x	19%	15%	u
O=C(O)c1ccc(-c2noc(-c3cccc(Cl)c3)n2)cc1	x	x	x	x	x	x	u	u	7µM*
COc1ccc(C2=NOC3(CCN([S+](=O)([O-])c4cccs4)C3)C2)cc1 (stereo not given)	u	5.6µM*	u	-17%	161%	u	11%	15%	-10%
CCOc1ccc(Nc2nc(-c3ccccc3)no2)cc1	18µM*	0.79µM*	10µM*	-30%	18%	-73%	16%	17%	5µM*
COc1ccc(-c2cc(N3CCCC(NC(=O)c4cc(OC)c(OC)c(OC)c4)C3)n[nH]2)cc1 (stereo not given)	u	6.3µM*	-4%	-8%	61%	u	30%	16%	5.6µM*
CC(C)(O)CCc1ccc(C(=O)NCCSc2ccccn2)cc1	-36%	2.8µM*	-15%	-7%	26%	u	16%	19%	u
Cc1noc(-c2ccc(OC3CN(C(=O)NCC(C)C)C3)cc2)n1	u	i	u	-2%	-2%	u	x	x	x
O=C(c1n[nH]c2ccccc12)N1CC(Oc2ccccc2-c2nc(-c3ccccc3)no2)C1	-26%	i	-2%	-12%	12%	-16%	x	x	x
COc1cccc(CNC(=O)N2c3ccccc3CC2c2noc(C3CCOCC3)n2)c1 (stereo not given)	-30%	5µM*	-4%	-3%	131%	-23%	14%	14%	u
O=C(NC1CCCN(c2ccc3nnc(-c4ccccc4)n3n2)C1)c1cccc(Cl)c1 (stereo not given)	-18%	x	x	x	x	3%	x	x	x
CC(=O)N1CCCN(c2ccc(-c3nc(-c4ccccc4F)no3)cn2)CC1	1%	13µM*	-3%	-2%	-7%	-1%	13%	u	u
CC#CCn1cc2c3c(cccc31)[C@H](CC(C)C)N[C@H](C(=O)NCc1ccc(OC)cc1)C2	u	i	0%	u	5%	u	x	x	x
Cc1ccc(Cl)cc1-n1ncc2c(N3CCC(C)CC3)ncnc21	x	x	x	-8%	15%	x	13%	8%	-8%
O=C(COc1ccccc1)Nc1nnc(S(=O)(=O)Nc2ccccc2)s1	x	x	x	-7%	21%	x	13%	8%	u
CCC1Oc2ccc(NC(=O)Cc3ccc(OC)cc3)cc2CN(Cc2ccc(OC)cc2)C1=O (stereo not given)	u	i	-12%	-2%	-8%	u	x	x	x
CN1CCN(c2ccc(-c3cccc(NC(=O)C4CCCCC4)c3)nn2)CC1	u	14µM*	-11%	-1%	51%	u	27%	18%	8.8µM*
CCCCn1c(=O)c(C(=O)N2CCN(C(=O)c3ccccc3F)CC2)nc2cccnc21	u	x	x	12%	11%	-7%	x	x	x
CC(C)(C)C(=O)NC1CCN(c2ccnc3ccnn23)C1 (stereo not given)	-29%[138 µM]	x	x	12%[87.6 µM]	-9%[87.6 µM]	-18%[172 µM]	x	x	x
O=C1NCCCCCCN(Cc2ccncc2)[C@@H]2CN(C(=O)Nc3ccc4c(c3)OCCO4)CC[C@H]12	u	11µM*	-3%	-26%	83%	-21%	20%	17%	u
O=C(C1CCN([S+](=O)([O-])c2ccccc2)C1)N1CCC(c2nc3ncccc3[nH]2)CC1 (stereo not given)	-16%	x	x	10%	35%	-12%	x	x	x
CC(CCn1cccn1)NC(=O)c1csc2nc(-c3ccc(C(F)(F)F)cc3)cn12 (stereo not given)	u	13µM*	-27%	-3%	-7%	u	17%	12%	9.9µM*
COc1ccc(NC(=O)N2CCc3c(C(=O)N(C)Cc4ccco4)cccc32)cc1	-27%	4µM*	u	4%	u	u	u	2.5µM*	1.8µM*
CCOc1ccccc1NC(=O)c1nc(S(=O)(=O)Cc2cccc(C)c2)ncc1Cl	x	x	x	-3%	6%	x	x	x	x
COc1ccc2oc(=O)c(C(=O)Nc3cccc(C(=O)O)c3)cc2c1	x	x	x	15%	-25%	x	12µM*	0.05µM*	0.016µM*
SMILES	NIH3T3 tox	FLuc inh-1	NPR1 antag	SNCA viab count	SNCA expr inh	HEK cytotox	FLuc SDR no ATP	FLuc SDR ATP	FLuc inh-2
CCc1ccc(NC(=O)c2cc3ccccn3n2)cc1	x	x	x	-10%	14%	x	u	u	1.8µM*
CC1=C[C@@H](CN2CCN(CCO)CC2)[C@H](C(C)C)C[C@H]1Cc1nnc(C)o1	-8%[138 µM]	i	2%[70.6 µM]	1%[87.6 µM]	3%[87.6 µM]	-12%[172 µM]	x	x	x
N#C/C(=C\c1ccc(-c2cc(Cl)ccc2Cl)o1)C(=O)Nc1ccccc1C(=O)O	x	x	x	-17%	28%	x	4%	4%	u
CC(C)(C)NC(=O)C[C@@H]1CCNC[C@@H]1Cc1cc(-c2ccc(F)cc2)on1	u	i	-8%[70.6 µM]	-8%[87.6 µM]	u	u	x	x	x
NC(=O)CC1CCN(c2ncnc3c2cnn3-c2ccccc2)CC1	x	x	x	x	x	x	10%	11%	-18%
C[S+](=O)([O-])CCn1ncc2cc(OCc3cccc(-c4cccnc4)c3)ccc21	u	5µM*	28µM*	-7%[87.6 µM]	21%[87.6 µM]	79µM*	23%[49.3 µM]	u	16µM*
Cc1ccc(OCC(=O)Nc2cccc(-c3nc4ccccc4s3)c2)cc1	x	x	x	10%	28%	x	14%	13%	9.9µM*
COc1ccc(CCC(=O)N2CCC(F)(C(=O)N3CCCC3)CC2)cc1	-27%	x	x	3%	6%	u	x	x	x
Cn1ncc2c(C(=O)NC3CCOCC3)cc(-c3ccc(C(F)(F)F)cc3)nc21	-7%	x	x	x	x	i	x	x	x
c1ccc(Nc2ncc(-c3ccccc3)o2)cc1	x	x	x	x	x	x	u	u	0.79µM*
COc1ccc(-c2noc(-c3nc(-c4cccnc4)no3)n2)cc1	4%	i	-1%	-4%	11%	13%	x	x	x
COc1cc(OC)cc(C(=O)Nc2cc(-c3nc4ccccc4s3)ccc2OC)c1	x	x	x	-6%	-2%	x	13%	8%	-13%

Screens (PubChem BioAssay)
